Source: PubChem BioAssay
An excerpt weighted towards active compounds, which were near 0.9% of everything screened.
Fluorescein autfl = fluorescein region autofluorescence; Compound autofluorescence, 480/540 nm, fluorescein-equivalent; stronger effect = higher value; max fluorescein-equivalent concentration, M; hit rate 0.91% among 59,000; in the data active = max fluorescein-equivalent concentration above about 10 nM; inconclusive = between about 1.1 nM and that limit
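Compounds were pin-transferred into 100 mM Tris buffer, pH 8.0, and incubated 15 min at room temperature. Fluorescence was read at 480 nm excitation/540 nm emission. Signals were normalized to an on-plate six-point fluorescein standard curve as dye-equivalent concentration.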
Rhodamine fluor = rhodamine region autofluorescence | max dye-equivalent concentration, M | Rhodamine-region fluorescence, 547/598 nm, Tris buffer; stronger effect = higher value | hit rate 0.05% among 59,000; in the data active = max dye-equivalent concentration above about 11 nM; inconclusive = between about 1.1 nM and that limit
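Compound fluorescence in 100 mM Tris, pH 8.0, read after 15 min at room temperature with 547 nm excitation and 598 nm emission. Output is dye-equivalent concentration from an on-plate rhodamine standard series.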
Texas Red fluor = compounds fluorescent in Texas Red spectral region. Compound fluorescence, Texas Red channel, 547/618 nm; stronger effect = higher value. max dye-equivalent concentration, M. hit rate 0.06% among 59,000. AID 587; in the data active = max dye-equivalent concentration above about 10 nM; inconclusive = between about 1.1 nM and that limit
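Compound titrations in 100 mM Tris pH 8.0 were incubated 15 min at room temperature and read at 547 nm excitation / 618 nm emission. Texas Red six-point standard curve on each plate converted fluorescence to dye-equivalent concentration.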
A488 autofl = compound autofluorescence in A488 spectral region; hit rate 0.1% among 59,000; compound autofluorescence, A488 spectral region, dye equivalency; Compound Type: qHTS ECL - MLSMR; max dye equivalency, M
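Compound autofluorescence was read in 100 mM Tris pH 8.0 after 15 min at room temperature, ex 480 nm/em 540 nm. Intensities were converted to A488 dye-equivalent concentration using an on-plate six-point A488 standard curve.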
A647 fluor = A647 region autofluorescence. 59,000 tested, under 10 active. AID 592. max dye-equivalent concentration, M. Compound fluorescence, A647 channel (570/671 nm), Tris buffer;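 note: values scaled relative to a standard on each plate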
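Tris 100 mM pH 8.0; cpd + A647 stds pin-transferred; 15 min RT; CCD imager, ex 570/em 671. Output = A647-equivalent conc. per cpd conc.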
Resorufin autofl = compounds fluorescent in resorufin spectral region; Compound fluorescence, resorufin region 547/598 nm, buffer; stronger effect = higher value; max dye-equivalent concentration, M; hit rate 0.04% among 59,000; AID 588
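Compounds in 100 mM Tris, pH 8.0, incubated 15 min at room temperature, then fluorescence read at 547 nm excitation/598 nm emission. Signal converted to dye-equivalent concentration via an on-plate six-point resorufin standard curve, per compound concentration.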
Active calls of the source: *; i = inactive; ? = inconclusive; ! = not active in a repeat. Unless noted, the rule behind the calls is not given here.

SMILES | Fluorescein autfl | Rhodamine fluor | Texas Red fluor | A488 autofl | A647 fluor | Resorufin autofl
COc1cccc(OC)c1OCCNC[C@@H]1CSc2ccccc2O1 | i | i | i | i | 1.2e-08 | i
O=C(O)[C@@H]1[C@@H]2C[C@H]3c4[nH]c5ccccc5c4CCN3C[C@@H]2CC[C@@H]1O | 1.7e-08M*! | i | i | i | 7.8e-09 | i
COc1ccc2c(c1)CCC1C2CC[C@]2(C)[C@H](NCCCCCCN3C(=O)C=CC3=O)CC[C@@H]12 (stereo partly drawn) | ? | i | i | i | 1e-09 | i
O=C(Cn1cc(C(=O)COc2ccccc2)c2ccccc21)NCc1ccco1 | 1.5e-08M* | i | i | i | 1.1e-08 | i
CN(C)S(=O)(=O)c1ccc2c(c1)/C(=C/c1cc3c([nH]1)CCCC3)C(=O)N2 | 1.9e-08M* | i | i | i | 2.6e-08 | i
CN(C)CCCOc1nn(Cc2ccccc2)c2ccccc12 | 1.9e-08M* | i | i | i | 2.3e-08 | i
COc1ccc(-c2ccc(-c3noc(-c4ccccc4C)n3)c(OC)n2)cc1 | 1.2e-08M* | i | ? | i | 1e-09 | i
Nc1ncnc2nc[nH]c12.Nc1ncnc2nc[nH]c12.[Cl][Pt]([Cl])([Cl])[Cl] | i | i | i | i | 1e-09 | i
CCOc1ccc(/C=c2\sc3nc(-c4ccco4)nn3c2=O)cc1OCC | 1.2e-07M* | i | i | ? | 7.2e-09 | i
CC(C)C[C@H](NC(=O)[C@@H](O)[C@@H](N)Cc1ccccc1)C(=O)O | ? | i | i | i | 4.6e-08 | i
NC(=O)c1cc2ccc(O)cc2oc1=NCc1ccccc1 | 2.7e-07M* | i | i | 1.5e-08M* | 1.3e-09 | i
O=C(/C=C\c1ccc(O)cc1)c1ccc(O)cc1O | 3.7e-08M* | i | ? | ? | 2e-08 | i
O=C(O)CCCC[C@H]1CCSS1 | ? | i | ? | i | 2.4e-08 | i
N=c1c(S(=O)(=O)c2ccccc2)cc2c(=O)n3ccccc3nc2n1Cc1ccco1 | ? | i | i | i | 3.5e-09 | i
COc1ccc(N(C)S(=O)(=O)c2ccc3c(c2)CCC(=O)N3)cc1 | i | i | i | i | 3.1e-09 | i
N#CC1=C(N)SC(N)=C(C#N)C1c1ccnc2ccccc12 | ? | i | i | i | 4.4e-08 | i
CCN1C(=O)c2cccc3c(S(=O)(=O)Nc4ncccc4C)ccc1c23 | ? | i | i | i | 2.5e-08 | i
Cc1cc(C)c(S(=O)(=O)N(CC(=O)O)C2CCCCC2)c(C)c1 | 2.6e-08M* | i | i | i | 3.5e-08 | i
CC(=O)N1CC=C2C(C#N)=C(N)C(C#N)(C#N)[C@H](c3ccoc3)[C@H]2C1 | 3.1e-08M* | i | i | i | 6.1e-08 | i
Cc1ccc(-n2c3c(cc(C(=O)NC4CCSC4=O)c2=O)C(=O)CCC3)cc1 (stereo not drawn) | 1.1e-08M* | i | i | i | 1.7e-09 | i
N#[N+]c1ccc(Nc2ccccc2)cc1 | 1.3e-08M* | i | i | i | 1e-09 | i
Nc1nc(N)nc(CCCCc2nc(N)nc(N)n2)n1 | i | i | ? | i | 1e-09 | i
CCOC(=O)c1cc2c(=O)n3ccccc3nc2n(Cc2ccc(Cl)cc2)c1=N | 3.4e-07M* | i | i | 2.6e-08M* | 1e-09 | i
Cc1cc(-c2ccco2)n2c(nc3ccccc32)c1C#N | 6e-08M* | i | i | ? | 1e-09 | i
Nc1nonc1C(=O)NCCN=Cc1cc(Cc2ccccc2)cc(Br)c1O | 2e-08M* | i | i | i | 1e-09 | i
SMILES | Fluorescein autfl | Rhodamine fluor | Texas Red fluor | A488 autofl | A647 fluor | Resorufin autofl
COc1cccc(Nc2ncc3nc(-c4ccccc4)c(=O)n(C[C@H]4CCCO4)c3n2)c1 | 1.1e-08M* | i | i | i | 2.4e-09 | i
CCCN(CCc1ccccc1)[C@H]1CCc2c(O)cccc2C1 | i | i | i | i | 1e-09 | i
COc1cc(/C=C\C(=O)CC(=O)/C=C\c2ccc(O)c(OC)c2)ccc1O | ? | i | i | i | 1e-09 | i
Cc1ccc(S(=O)(=O)c2cc3c(=O)n4ccccc4nc3n(Cc3ccco3)c2=N)cc1 | 1.5e-08M* | i | ? | i | 7.5e-09 | i
N[C@H](Cc1ccc(F)cc1)C(=O)O | ? | i | i | i | 9.6e-09 | i
N[C@H](Cc1ccc(O)c(I)c1)C(=O)O | i | i | ? | i | 1e-09 | i
CCn1cc(C(=O)NCc2ccco2)c(=O)c2cc(S(=O)(=O)N3CCCCCC3)ccc21 | i | i | i | i | 1e-09 | i
O[C@@H](c1cc(-c2ccccc2)nc2c1ccc1ccccc12)[C@@H]1CCCCN1 | ? | i | i | i | 4.5e-08 | i
CC(=O)C1=C(C)OC(N)=C(C#N)C1c1ccco1 (stereo not drawn) | ? | i | i | i | 1e-09 | i
COc1ccc(CCNS(=O)(=O)c2ccc(C3CNC(=O)C3)cc2)cc1OC (stereo not drawn) | i | i | i | i | 3.2e-09 | i
CC(=O)[C@H]1[C@@H]2C(=O)N(c3cccc(Cl)c3)C(=O)[C@@H]2[C@H]2c3ccccc3C=CN21 | 1.8e-08M* | i | i | i | 1e-09 | i
Cc1cc(-c2nnc(-c3cc4ccccc4oc3=O)o2)c(C)n1-c1ccccc1 | i | i | i | i | 1e-09 | i
Cc1c(C(=O)O)c(O)cc2c1C(=O)c1c(O)c([C@@H]3O[C@H](CO)[C@@H](O)[C@H](O)[C@@H]3O)c(O)c(O)c1C2=O | i | i | i | i | 1e-09 | i
Cc1ccc(N2C(=O)c3cccc4c(N5CCN(C)CC5)ccc(c34)C2=O)c2cccnc12 | 2.6e-08M* | i | i | ? | 1e-09 | i
CCN(CC)CCC[C@H](C)Nc1c2ccc(Cl)cc2nc2ccc(OC)cc12 | 9e-08M* | i | i | ? | 3.4e-08 | i
CC(=O)Oc1ccc(/C=C\C(=O)C[C@@H]2O[C@@H](Oc3cc(OC(C)=O)c4c(c3)O[C@@H](c3ccc(OC(C)=O)cc3)CC4=O)[C@H](OC(C)=O)[C@H](OC(C)=O)[C@@H]2OC(C)=O)cc1 | 1.3e-08M* | i | i | i | 5.2e-09 | i
COc1cccc(=O)c2c(C)oc(C)c12 | 7.1e-08M* | i | i | ? | 3.6e-08 | i
CC(=O)O[C@H]1C(=O)[C@]2(C)[C@H]([C@H](OC(=O)c3ccccc3)[C@@]3(O)C[C@H](OC(=O)[C@@H](O)[C@@H](NC(=O)c4ccccc4)c4ccccc4)C(C)=C1C3(C)C)[C@]1(OC(C)=O)CO[C@@H]1C[C@@H]2O | i | i | i | i | 1.6e-08 | i
CC(=O)C1(C)OC(N)=C(C#N)C(c2ccccc2)C1(C#N)C#N (stereo not drawn) | 1.1e-08M* | i | i | i | 3.2e-09 | i
C=CCOC(=O)C(C#N)c1nc2ccccc2nc1N1CCN(Cc2ccc3c(c2)OCO3)CC1 (stereo not drawn) | 1.2e-08M* | i | i | i | 1e-09 | i
